Among the data in PubChem BioAssay (EPA / NIEHS) are AC50 and outcome values, retold here.

Holding throughout (conditions): mRNA level, 48 h; actives raise or lower the signal
Read-out in assay [1]: Early growth response protein 1 (EGR1) transcription factor, EGR1 (gene 1958)
Kind of assay: LTEA_HepaRG_EGR1: Life Technologies and Expression Analysis (LTEA) Assay for Early growth response protein 1 (EGR1) transcription factor using HepaRG (AID 2283490). Put shortly: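 Differentiated human HepaRG cells in serum-free induction medium were exposed in duplicate for 48 h to eight concentrations (top 100 uM, half-log steps) in 0.5% DMSO. EGR1 mRNA was quantified by qRT-PCR, normalized to ACTB, GAPDH and POLR2A, and fitted bidirectionally versus DMSO.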

Read-out in assay [2]: Ezrin (EZR), EZR (gene 7430)
In words: LTEA_HepaRG_EZR: Life Technologies and Expression Analysis (LTEA) Assay for Ezrin (EZR) using HepaRG (AID 2283491). Put shortly:
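Gain or loss of EZR mRNA is scored relative to 0.5% DMSO in human HepaRG cultures treated 48 h with test chemicals in duplicate, eight half-log concentrations from 100 uM.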

Read-out in assay [3]: Cytochrome P450 3A7 (Homo sapiens) (UniProt P24462)
Kind of assay: LTEA_HepaRG_CYP3A7: Life Technologies and Expression Analysis (LTEA) Assay for CYP3A7 using HepaRG (AID 2283492). The procedure, abridged: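 Cells were thawed, plated, cultured 48 h, then treated for a further 48 h with chemicals (eight-point half-log series from 100 uM, 0.5% DMSO). RNA was isolated and CYP3A7 expression quantified by qRT-PCR normalised to ACTB, GAPDH and POLR2A.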

Read-out in assay [4]: CYP3A5 (gene 1577)
In words: LTEA_HepaRG_CYP3A5: Life Technologies and Expression Analysis (LTEA) Assay for CYP3A5 using HepaRG (AID 2283493). Put shortly: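 mRNA induction or loss of CYP3A5 assessed in HepaRG after 48 h dosing, 100 uM top concentration, duplicate wells; TaqMan qRT-PCR with ACTB, GAPDH, POLR2A normalization; 0.5% DMSO as negative control.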

Read-out in assay [5]: Fatty Acid-Binding Protein 1 (FABP1), FABP1 (gene 2168)
In words: LTEA_HepaRG_FABP1: Life Technologies and Expression Analysis (LTEA) Assay for Fatty Acid-Binding Protein 1 (FABP1) using HepaRG (AID 2283494). Put shortly: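 Differentiated human HepaRG cells were exposed in duplicate for 48 h in serum-free induction medium to 8-point half-log concentration series topping at 100 uM in 0.5% DMSO. FABP1 mRNA measured by TaqMan qRT-PCR, normalized to ACTB/GAPDH/POLR2A; bidirectional fit versus DMSO.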

Read-out in assay [6]: Cytochrome P450 4A22 (Homo sapiens) (UniProt Q5TCH4)
Kind of assay: LTEA_HepaRG_CYP4A22: Life Technologies and Expression Analysis (LTEA) Assay for Cytochrome P450 4A22 (CYP4A22) using HepaRG (AID 2283495). Put shortly: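 Cryopreserved HepaRG cells, plated and cultured 48 h, then switched to serum-free induction medium and treated 48 h (duplicates, up to 100 uM, half-log steps, 0.5% DMSO). Expression change of CYP4A22 was fitted bidirectionally against vehicle.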

Read-out in assay [7]: Cytochrome P450 7A1 (Homo sapiens) (UniProt P22680)
Kind of assay: LTEA_HepaRG_CYP7A1: Life Technologies and Expression Analysis (LTEA) Assay for Cytochrome P450 7A1 (CYP7A1) using HepaRG (AID 2283496). The procedure, abridged:
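Gene expression endpoint in human HepaRG liver cells treated for 48 h with test chemicals (up to 100 uM, 0.5% DMSO). Values come from bidirectional concentration-response fitting versus DMSO.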

Read-out in assay [8]: Glutathione S-Transferase (GSTA2), GSTA2 (gene 2939)
In words: LTEA_HepaRG_GSTA2: Life Technologies and Expression Analysis (LTEA) Assay for Glutathione S-Transferase (GSTA2) using HepaRG (AID 2283497). The procedure, abridged:
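Human HepaRG cells, plated 48 h, then exposed in serum-free induction medium for 48 h to eight half-log concentrations up to 100 uM in 0.5% DMSO, duplicate. GSTA2 mRNA by qRT-PCR, normalized to ACTB/GAPDH/POLR2A; bidirectional fit versus DMSO.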

Read-out in assay [9]: Glutamate-cysteine ligase catalytic (GCLC), GCLC (gene 2729)
Kind of assay: LTEA_HepaRG_GCLC: Life Technologies and Expression Analysis (LTEA) Assay for Glutamate-cysteine ligase catalytic (GCLC) using HepaRG (AID 2283498). The procedure, abridged:
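Differentiated human HepaRG cells, plated 48 h then switched to serum-free induction medium, were exposed in duplicate for 48 h to 8 half-log concentrations topping at 100 uM in 0.5% DMSO. GCLC mRNA was quantified by qRT-PCR against ACTB, GAPDH and POLR2A.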

Read-out in assay [10]: growth arrest and DNA damage 45 (GADD45G), GADD45G (gene 10912)
In words: LTEA_HepaRG_GADD45G: Life Technologies and Expression Analysis (LTEA) Assay for growth arrest and DNA damage 45 (GADD45G) using HepaRG (AID 2283499). The procedure, abridged:
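Human hepatic HepaRG line treated 48 h with chemicals (eight concentrations, half-log steps from 100 uM); transcript induction or repression of GADD45G scored by qRT-PCR versus DMSO vehicle.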

Read-out in assay [11]: Glutamate-cysteine ligase regulatory (GCLM), GCLM (gene 2730)
In words: LTEA_HepaRG_GCLM: Life Technologies and Expression Analysis (LTEA) Assay for Glutamate-cysteine ligase regulatory (GCLM) using HepaRG (AID 2283500). The procedure, abridged:
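Human liver HepaRG cultures receive test chemicals for 48 hours at up to 100 uM in 0.5% DMSO. GCLM expression is measured by qRT-PCR and analysed for increases or decreases against vehicle.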

Read-out in assay [12]: Heat shock 70 kDa protein 1 (HSPA1A), gene 3303
Kind of assay: LTEA_HepaRG_HSPA1A: Life Technologies and Expression Analysis (LTEA) Assay for Heat shock 70 kDa protein 1 (HSPA1A) using HepaRG (AID 2283502). Put shortly:
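HSPA1A induction in human HepaRG liver cells is measured after 48 h of chemical treatment (100 uM maximum, 0.5% DMSO vehicle). Expression comes from qRT-PCR normalized to endogenous controls.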

Read-out in assay [13]: Hypoxia-inducible factor 1-alpha (Homo sapiens) (UniProt Q16665)
In words: LTEA_HepaRG_HIF1A: Life Technologies and Expression Analysis (LTEA) Assay for Hypoxia-inducible factor 1 (HIF1A) Trancription factor using HepaRG (AID 2283503). Put shortly: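 HepaRG, 48 h exposure, 8-pt half-log series from 100 uM, 0.5% DMSO vehicle, duplicates. Readout: HIF1A transcript by qRT-PCR (Fluidigm array), housekeeping-normalised. Bidirectional curve fit vs DMSO baseline.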

Read-out in assay [14]: 3-Hydroxy-3-Methylglutaryl-CoA Synthase 2 (HMGCS2), HMGCS2 (gene 3158)
Kind of assay: LTEA_HepaRG_HMGCS2: Life Technologies and Expression Analysis (LTEA) Assay for 3-Hydroxy-3-Methylglutaryl-CoA Synthase 2 (HMGCS2) using HepaRG (AID 2283504). The procedure, abridged:
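Expression of HMGCS2 in human HepaRG liver cells is measured by qRT-PCR 48 h after dosing (highest 100 uM, half-log series, 0.5% DMSO). Values come from bidirectional concentration-response fitting with DMSO as baseline.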

Read-out in assay [15]: HGF (gene 3082)
In words: LTEA_HepaRG_HGF: Life Technologies and Expression Analysis (LTEA) Assay for Hepatocyte Growth Facto (HGF) using HepaRG (AID 2283505). Put shortly:
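Gain or loss of HGF mRNA in human HepaRG liver cells after 48 h chemical exposure; eight concentrations up to 100 uM with 0.5% DMSO vehicle, quantified by TaqMan qRT-PCR.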

Read-out in assay [16]: Insulin Like Growth Factor 1 (IGF1), IGF1 (gene 3479)
Kind of assay: LTEA_HepaRG_IGF1: Life Technologies and Expression Analysis (LTEA) Assay for Insulin Like Growth Factor 1 (IGF1) using HepaRG (AID 2283506). The procedure, abridged: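 Using human HepaRG liver cells, IGF1 transcript induction or suppression is measured 48 h after dosing across eight concentrations capped at 100 uM. Values derive from bidirectional concentration-response fitting with DMSO as baseline.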

Read-out in assay [17]: Intercellular Adhesion Molecule 1 (ICAM1), ICAM1 (gene 3383)
In words: LTEA_HepaRG_ICAM1: Life Technologies and Expression Analysis (LTEA) Assay for Intercellular Adhesion Molecule 1 (ICAM1) using HepaRG (AID 2283507). The procedure, abridged:
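Gain or loss of transcript in HepaRG hepatic cells is quantified by qRT-PCR after 48 h chemical exposure (up to 100 uM, half-log steps), with DMSO as baseline.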

Read-out in assay [18]: Insulin-like growth factor-binding protein 1 (IGFBP1), IGFBP1 (gene 3484)
Kind of assay: LTEA_HepaRG_IGFBP1: Life Technologies and Expression Analysis (LTEA) Assay for Insulin-like growth factor-binding protein 1 (IGFBP1) using HepaRG (AID 2283508). The procedure, abridged:
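mRNA induction or loss was quantified by qRT-PCR after 48 h chemical exposure of human HepaRG cells, with 0.5% DMSO as vehicle and baseline. Concentration-response over eight points up to 100 uM.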

Read-out in assay [19]: Interleukin 6 (IL6), IL6 (gene 3569)
In words: LTEA_HepaRG_IL6: Life Technologies and Expression Analysis (LTEA) Assay for Interleukin 6 (IL6) using HepaRG (AID 2283509). Put shortly:
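Differentiated human HepaRG cells, plated 48 h then switched to serum-free induction medium, were exposed in duplicate for 48 h to eight half-log concentrations up to 100 uM in 0.5% DMSO. IL6 mRNA measured by qRT-PCR, normalized to ACTB/GAPDH/POLR2A.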

Read-out in assay [20]: Glutathione S-transferase M3 (GSTM3), GSTM3 (gene 2947)
In words: LTEA_HepaRG_GSTM3: Life Technologies and Expression Analysis (LTEA) Assay for Glutathione S-transferase M3 (GSTM3) using HepaRG (AID 2283501). Put shortly: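 Changes in GSTM3 expression, an oxidative-stress marker, were scored by bidirectional curve fitting against 0.5% DMSO vehicle. Human HepaRG cultures received chemicals for 48 h in duplicate, highest concentration 100 uM with half-log dilutions.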

Molecules are shown by their SMILES. Activity calls are given as the source filed them. The calls were made as follows: active = hit-call score of the fitted dose curve at least 0.9, where 1 is the maximum; inactive = score below 0.9.

Chain of Hypoxia-inducible factor 1-alpha (Homo sapiens) (Q16665 whole entry, looked up): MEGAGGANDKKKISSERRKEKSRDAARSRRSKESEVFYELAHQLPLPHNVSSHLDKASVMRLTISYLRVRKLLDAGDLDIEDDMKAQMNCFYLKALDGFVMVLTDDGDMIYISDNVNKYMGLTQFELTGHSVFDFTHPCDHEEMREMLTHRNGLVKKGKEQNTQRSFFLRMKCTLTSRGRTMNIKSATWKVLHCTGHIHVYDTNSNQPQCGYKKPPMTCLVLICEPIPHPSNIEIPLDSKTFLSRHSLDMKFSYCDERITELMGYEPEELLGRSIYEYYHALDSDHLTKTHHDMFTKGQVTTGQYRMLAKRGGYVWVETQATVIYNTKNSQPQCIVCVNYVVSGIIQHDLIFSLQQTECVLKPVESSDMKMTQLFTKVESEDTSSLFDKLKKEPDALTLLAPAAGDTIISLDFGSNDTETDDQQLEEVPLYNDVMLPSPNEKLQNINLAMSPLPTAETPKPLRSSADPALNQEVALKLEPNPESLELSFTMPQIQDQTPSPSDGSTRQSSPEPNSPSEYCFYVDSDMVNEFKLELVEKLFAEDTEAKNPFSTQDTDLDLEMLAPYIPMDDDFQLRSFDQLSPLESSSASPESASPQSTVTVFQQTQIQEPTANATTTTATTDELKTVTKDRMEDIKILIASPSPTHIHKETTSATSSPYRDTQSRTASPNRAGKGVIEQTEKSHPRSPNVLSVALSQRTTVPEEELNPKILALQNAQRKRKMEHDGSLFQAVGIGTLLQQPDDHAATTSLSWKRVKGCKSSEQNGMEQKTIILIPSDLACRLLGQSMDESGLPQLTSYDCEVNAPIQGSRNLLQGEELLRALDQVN
Chain of Cytochrome P450 3A7 (Homo sapiens) (P24462 whole entry, looked up): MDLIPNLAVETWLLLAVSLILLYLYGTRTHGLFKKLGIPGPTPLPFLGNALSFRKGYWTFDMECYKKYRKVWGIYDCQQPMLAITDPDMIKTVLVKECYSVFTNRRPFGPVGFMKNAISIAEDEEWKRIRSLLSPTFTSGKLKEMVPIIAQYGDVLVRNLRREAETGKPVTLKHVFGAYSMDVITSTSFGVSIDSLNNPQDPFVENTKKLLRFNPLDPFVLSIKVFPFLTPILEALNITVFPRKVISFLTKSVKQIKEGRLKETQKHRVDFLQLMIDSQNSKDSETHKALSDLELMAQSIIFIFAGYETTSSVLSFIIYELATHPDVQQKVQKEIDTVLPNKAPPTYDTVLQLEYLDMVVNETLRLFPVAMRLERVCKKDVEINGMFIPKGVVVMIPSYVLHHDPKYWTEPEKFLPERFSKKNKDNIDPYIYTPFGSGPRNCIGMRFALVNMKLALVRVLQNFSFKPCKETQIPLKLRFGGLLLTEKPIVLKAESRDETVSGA

The AC50 is the midpoint of the concentration-response curve, whichever way the signal moves. For `CN1C(=O)N(c2ccccc2Br)Cc2cnc(Nc3ccc4c(c3)OCC(CO)O4)nc21` (centres undefined), the AC50 was 24 µM (active) in assay [1]; 50 µM (active) in assay [3]; 82.1 µM (active) in [4]; 58.8 µM (active) in assay [5]; 50 µM (active) in assay [6]; 72.8 µM (active) in [7]. Also, the AC50 in assay [8] is 78 µM (active); in assay [9] it was 65.8 µM (active); in assay [10], 66.6 µM (active); in [12], 92.4 µM (active); in [13], 1.33 µM (active); in assay [14] it was 75.4 µM (active). The AC50 in assay [16] is 32.7 µM (active); in assay [18], 62.3 µM (active); in [19] it was 11.6 µM (active). Further, the result in assay [2], in assay [11], in [15] and in assay [17] was inactive.
For `Clc1ccccc1C(c1ccccc1)(c1ccccc1)n1ccnc1`, the AC50 in assay [1] is 71.5 µM (active); in assay [5] it was 18.1 µM (active); in assay [6], 15.7 µM (active); in assay [7] it was 28.5 µM (active); in [8] it was 50 µM (active); in assay [9], 63 µM (active). Besides, the AC50 was 28 µM (active) in assay [10]; 24.2 µM (active) in [11]; 24.3 µM (active) in assay [14]; 26.7 µM (active) in [15]; 15.8 µM (active) in assay [16]; 90.6 µM (active) in assay [17]. Also, the AC50 in assay [18] was 16.7 µM (active); in assay [19] it was 88.6 µM (active). Moreover, the outcome in assay [2], in [3], in assay [4] and in assay [12] was inactive.
Consider `CCCCCCCC[Si](OCC)(OCC)OCC`, for which the call in assay [1], in assay [2], in assay [3], in assay [4], in [5] and in assay [6] was inactive. In addition, the compound was called inactive in [7], in assay [9], in assay [10], in assay [11], in assay [20] and in assay [12]. The compound was called inactive in [13], in [14], in assay [16], in [17], in assay [18] and in assay [19].
With `O=CCCCC=O`, the compound was classed as inactive in [1], in [2], in assay [3], in assay [4], in [5] and in [6]. Further, the compound was classed as inactive in [8], in [9], in [10], in [12], in assay [13] and in assay [14]. In addition, the outcome in assay [16], in [17], in assay [18] and in [19] was inactive. In addition, in assay [11], the AC50 is 0.236 µM (active).
Take `CO[C@H]1/C=C/O[C@@]2(C)Oc3c(C)c(O)c4c(O)c(c(/C=N/N5CCN(C)CC5)c(O)c4c3C2=O)NC(=O)/C(C)=C\C=C\[C@H](C)[C@H](O)[C@@H](C)[C@@H](O)[C@@H](C)[C@H](OC(C)=O)[C@@H]1C`: the compound was classed as inactive in [1], in [2], in assay [6], in assay [9], in [10] and in assay [11]. Besides, the compound was classed as inactive in assay [12], in assay [14], in assay [17], in [18] and in [19]. Besides, the AC50 was 0.486 µM (active) in [5], 1.62 µM (active) in [7], 0.379 µM (active) in [8] and 4.12 µM (active) in assay [16].
For the compound `CCCOC(=O)c1cc(O)c(O)c(O)c1`, the compound was classed as inactive in assay [1], in assay [3], in [4], in assay [9], in [10] and in [11]. Also, the outcome in [20], in assay [12], in assay [13], in assay [15], in [18] and in [19] was inactive. The AC50 in assay [5] was 30.1 µM (active); in assay [6] it was 4.41 µM (active); in [7], 17.9 µM (active); in [14], 50 µM (active); in [16], 11.4 µM (active).
